For eight molecules, outcome results are on record in PubChem BioAssay (NCATS).

Structures are written as SMILES. Inconclusive results are not listed. The source made the active and inactive calls. Calls come from the whole dose curve; as a rule, active = well fitted curve in either direction with a large enough effect (not every such curve was filed as active); inconclusive = small, poorly fitted or top-dose-only effect, or another doubt; inactive = flat fitted curve, though single readings scatter.

The target in the experiment is Mitogen-activated protein kinase 10 (Mus musculus) (UniProt Q61831). As to the kind of experiment: JNK3 AlphaScreen Assay (AID 530).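 Note: kinase came from lysate of stimulated human HepG2 cells; signal reports phosphorylation of biotinylated GST-cJun 1-79 at Ser73 with 10 µM ATP.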 The conditions noted are these: JNK3 lysate, c-Jun phosphorylation; series mostly up to 57.1 µM. The method in brief:
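Inhibitors reduce antibody binding to phosphorylated biotin-cJun, lowering AlphaScreen luminescence. Lysates from HepG2 cells pre-activated by IL-1beta plus TNF-alpha supplied JNK3; compounds were titrated.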
For the molecule `COC1=C[C@H]2[C@@H]3Cc4ccc(OC)c(O)c4[C@@]2(CCN3C)CC1=O`, the molecule was classed as inactive.

With `CC(C)(O)[C@H]1[C@H]2OC(=O)[C@@H]1[C@]1(O)C[C@H]3O[C@]34C(=O)O[C@H]2[C@]14C`, the molecule was called inactive.

Regarding `CC[C@H](CO)NC(=O)[C@H]1C=C2c3cccc4[nH]cc(c34)C[C@H]2N(C)C1`, the result was inactive.

Take `COC[C@H]1OC(=O)c2coc3c2[C@@]1(C)C1=C(C3=O)[C@H]2CCC(=O)[C@@]2(C)C[C@H]1OC(C)=O`: the molecule was called inactive.

In the case of `C[C@@]12CCC[C@](C)(C(=O)O)[C@@H]1CCc1ccc(O)cc12`, the molecule was classed as inactive.

With `C[C@H]1CC[C@@H]2[C@@H](C)C(=O)O[C@H]3O[C@@]4(C)CC[C@@H]1[C@]32OO4`, the molecule was classed as inactive.

Consider `COc1cc2c(cc1OC)-c1c(O)c(OC)cc3c1[C@@H](C2)N(C)CC3`, for which the molecule was called inactive.

Consider `COc1cc2c(cc1O)CCN[C@H]2C`, for which the call was inactive.
